Measurements reported in PubChem BioAssay (EPA / NIEHS).
Active and inactive are the calls of the source. The calls were made as follows: active = hit-call score of the fitted dose curve at least 0.9, where 1 is the maximum; inactive = score below 0.9.

Experiments:
[1] = ATG_GLI_CIS: Attagene CIS-FACTORIAL HepG2 Assay for human Zinc Finger Protein GLI1 (AID 2282945); conditions: HepG2, Attagene cis-factorial reporter mRNA, GLI element; actives raise or lower the signal
How it was run: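 Bidirectional curve fits relative to DMSO, using reporter mRNA levels from RT-PCR plus capillary electrophoresis. Cells were HepG2 transiently carrying cis-regulated reporter constructs, harvested 24 h after dosing.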

[2] = molecular target: Bile acid receptor (Homo sapiens) (UniProt Q96RI1); assay: ATG_IR1_CIS: Attagene CIS-FACTORIAL HepG2 Assay for human Nuclear Receptor Subfamily 1 Group H Member 4 (NR1H4), IR1 submotif (AID 2282946); conditions: IR1 reporter transcription, actives raise or lower the signal
Bile acid receptor (Homo sapiens), sequence (Q96RI1 whole entry, looked up, the tested form may be a part): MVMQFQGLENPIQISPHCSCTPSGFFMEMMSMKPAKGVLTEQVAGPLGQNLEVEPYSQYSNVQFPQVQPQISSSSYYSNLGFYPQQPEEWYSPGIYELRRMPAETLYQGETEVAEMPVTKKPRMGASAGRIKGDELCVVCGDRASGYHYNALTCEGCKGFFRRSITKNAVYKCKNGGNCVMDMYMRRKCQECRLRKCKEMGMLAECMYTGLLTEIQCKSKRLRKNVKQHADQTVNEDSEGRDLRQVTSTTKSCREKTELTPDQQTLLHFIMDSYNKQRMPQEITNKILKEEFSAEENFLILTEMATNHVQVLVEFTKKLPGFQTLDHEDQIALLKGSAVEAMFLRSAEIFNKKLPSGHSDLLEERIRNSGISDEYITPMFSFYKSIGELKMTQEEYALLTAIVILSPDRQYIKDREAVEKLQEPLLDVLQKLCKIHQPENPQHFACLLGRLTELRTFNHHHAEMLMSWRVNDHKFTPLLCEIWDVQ
How it was run: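 Cells (human HepG2) carry transiently transfected cis-promoter reporter transcription units. Compounds are incubated 24 h, total RNA is reverse-transcribed and amplified, and labelled fragments are resolved by capillary electrophoresis. Curves use DMSO as baseline.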

[3] = ATG_GRE_CIS: Attagene CIS-FACTORIAL HepG2 Assay for human Glucocorticoid Response Elements (GRE) (AID 2282947); conditions: HepG2 GRE cis-reporter, Attagene multiplex mRNA; actives raise or lower the signal
How it was run: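 Transient MRTU transfection of human HepG2 liver cells; cis-regulated reporters report endogenous factors. 24 h dosing → RNA isolation → RT-PCR → 6-FAM primer extension → HpaI cut → CE fragment analysis. Bidirectional fit, DMSO negative control.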

[4] = ATG_ISRE_CIS: Attagene CIS-FACTORIAL HepG2 Assay for human Interferon Regulatory Factor 1 (IRF1) binding to an Interferon-Stimulated Response Element (ISRE) (AID 2282948); conditions: HepG2 ISRE cis-reporter (Attagene), mRNA transcription readout; actives raise or lower the signal
How it was run: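 HepG2 cells transiently transfected with multiplexed cis-promoter reporter units; after 24 h compound exposure, reporter mRNA quantified by RT-PCR, FAM labelling, HpaI digestion and capillary electrophoresis. Bidirectional fit versus DMSO baseline.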

[5] = ATG_M_32_CIS: Attagene CIS-FACTORIAL HepG2 Assay for M32 Transcription Factor (Internal Marker) (AID 2282949); conditions: HepG2 Attagene cis-factorial M32 reporter, mRNA; actives raise or lower the signal;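 also: background control marker of the multiplexed CIS panel rather than a real target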
How it was run: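 Fluorescent capillary electrophoresis peaks of HpaI-digested, FAM-labelled RT-PCR reporter products give the signal. Source: transiently transfected human liver HepG2 cells, 24 h after chemical dosing; bidirectional fitting against DMSO.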

[6] = ATG_M_06_CIS: Attagene CIS-FACTORIAL HepG2 Assay for M06 Transcription Factor (Internal Marker) (AID 2282950); conditions: HepG2 Attagene CIS-FACTORIAL M06 internal marker reporter; actives raise or lower the signal
How it was run: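 One of many multiplexed endpoints: HepG2 reporter mRNA after 24 h dosing, detected by RT-PCR and capillary electrophoresis fluorescence; gain or loss of signal analysed against DMSO.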

[7] = molecular target: Heat shock factor protein 1 (Homo sapiens) (UniProt Q00613); assay: ATG_HSE_CIS: Attagene CIS-FACTORIAL HepG2 Assay for human Heat Shock Transcription Factor 1 (HSE) (AID 2282953); conditions: HepG2 HSE cis-reporter, Attagene RNA transcription; actives raise or lower the signal
Heat shock factor protein 1 (Homo sapiens), sequence (Q00613 whole entry, looked up): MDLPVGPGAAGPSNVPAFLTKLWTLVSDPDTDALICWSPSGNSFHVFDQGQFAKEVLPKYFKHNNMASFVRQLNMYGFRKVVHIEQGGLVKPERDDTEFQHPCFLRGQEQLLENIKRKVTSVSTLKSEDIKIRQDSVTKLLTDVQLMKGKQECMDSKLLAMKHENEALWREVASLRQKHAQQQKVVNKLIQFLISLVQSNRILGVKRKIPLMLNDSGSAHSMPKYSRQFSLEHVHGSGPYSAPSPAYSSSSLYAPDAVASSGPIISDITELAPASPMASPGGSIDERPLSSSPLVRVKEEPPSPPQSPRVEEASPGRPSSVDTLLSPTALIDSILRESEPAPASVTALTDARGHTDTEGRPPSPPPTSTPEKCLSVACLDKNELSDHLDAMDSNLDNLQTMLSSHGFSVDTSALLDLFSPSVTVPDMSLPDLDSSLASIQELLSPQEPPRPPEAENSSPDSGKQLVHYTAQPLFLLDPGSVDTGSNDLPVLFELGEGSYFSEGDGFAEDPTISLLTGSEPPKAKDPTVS
How it was run: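 Using HepG2 with transfected cis-driven reporter constructs, compound effects on endogenous factor activity are scored as reporter mRNA change at 24 h. Detection: RT-PCR, HpaI digestion, capillary electrophoresis; bidirectional fitting to DMSO.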

[8] = ATG_MRE_CIS: Attagene CIS-FACTORIAL HepG2 Assay for human Metal Responsive Element (MRE) (AID 2282954); conditions: HepG2 MRE cis-reporter transcription, Attagene multiplex; actives raise or lower the signal
How it was run: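 Transient MRTU transfection of HepG2 (FuGene 6); 24 h dosing; total RNA → oligo(dT) RT, PCR, 6-FAM primer extension, HpaI cut, CE. Bidirectional fit vs DMSO.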

[9] = ATG_PBREM_CIS: Attagene CIS-FACTORIAL HepG2 Assay for human Phenobarbital-responsive Enhancer Module (PBREM) (AID 2282955); conditions: HepG2 PBREM cis-reporter, Attagene multiplexed transcription; actives raise or lower the signal
How it was run: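 HepG2, transient MRTU transfection, 24 h dosing; RNA → oligo(dT) RT → PCR → 6-FAM extension → HpaI → CE. Bidirectional fit vs DMSO.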

[10] = molecular target: Paired box protein Pax-6 (Homo sapiens) (UniProt P26367); assay: ATG_Pax6_CIS: Attagene CIS-FACTORIAL HepG2 Assay for human Paired Box 6 (PAX6) (AID 2282956); conditions: HepG2 CIS-FACTORIAL PAX6 reporter transcription, RNA readout; actives raise or lower the signal
Paired box protein Pax-6 (Homo sapiens), sequence (P26367 whole entry, looked up): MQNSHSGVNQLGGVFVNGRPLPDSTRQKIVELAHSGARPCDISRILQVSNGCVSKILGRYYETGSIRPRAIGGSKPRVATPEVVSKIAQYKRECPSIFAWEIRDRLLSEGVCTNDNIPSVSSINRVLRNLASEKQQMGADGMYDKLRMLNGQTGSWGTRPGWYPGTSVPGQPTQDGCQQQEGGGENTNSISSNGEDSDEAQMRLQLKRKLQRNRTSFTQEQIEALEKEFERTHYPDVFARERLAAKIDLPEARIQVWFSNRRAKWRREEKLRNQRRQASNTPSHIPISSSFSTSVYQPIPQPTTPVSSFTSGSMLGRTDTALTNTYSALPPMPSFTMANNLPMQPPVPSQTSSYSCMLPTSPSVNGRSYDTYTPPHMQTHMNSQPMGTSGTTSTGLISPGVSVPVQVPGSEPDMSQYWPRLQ
How it was run: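 HepG2 cells transiently transfected with multiplexed cis-promoter reporter units (endogenous TF activity) were dosed for 24 h. Reporter mRNA was quantified by RT-PCR, 6-FAM labeling, HpaI digestion and capillary electrophoresis; bidirectional fitting versus DMSO baseline.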

[11] = ATG_PXRE_CIS: Attagene CIS-FACTORIAL HepG2 Assay for human Pregnane X Receptor Element (PXRE) (AID 2282957); conditions: HepG2 Attagene CIS-FACTORIAL PXRE reporter, mRNA; actives raise or lower the signal
How it was run: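 HepG2 cells transiently transfected with cis-element-driven multiplexed reporter units; after 24 h chemical exposure, reporter mRNA measured by RT-PCR, 6-FAM labelling, HpaI digestion and capillary electrophoresis. Bidirectional fitting relative to DMSO.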

[12] = ATG_PPRE_CIS: Attagene CIS-FACTORIAL HepG2 Assay for human Peroxisome Proliferator-activated Response Element (PPRE) (AID 2282958); conditions: HepG2 PPRE cis-element reporter, Attagene transcription factor profiling; actives raise or lower the signal
How it was run: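 Transcript-level reporter induction in transfected HepG2 cells after 24 h chemical exposure, quantified by fluorescence from RT-PCR products separated by capillary electrophoresis.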

[13] = ATG_Sox_CIS: Attagene CIS-FACTORIAL HepG2 Assay for human SRY-box transcription factor (SOX) (AID 2282960); conditions: HepG2 Attagene cis-factorial SOX reporter, mRNA; actives raise or lower the signal
How it was run: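 Cells were transfected with reporter constructs under cis-regulatory promoters, then exposed to chemicals for 24 h. Reporter transcripts were quantified by fluorescence after RT-PCR and capillary electrophoresis; activity was fitted in both directions against DMSO.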

[14] = ATG_SREBP_CIS: Attagene CIS-FACTORIAL HepG2 Assay for human Sterol Regulatory Element Binding (SREBP) (AID 2282962); conditions: HepG2 Attagene cis-factorial SREBP reporter, mRNA; actives raise or lower the signal
How it was run: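 HepG2 cells transiently transfected with multiplexed cis-element reporter units report endogenous transcription factor activity. After 24 h of chemical exposure, reporter mRNA was quantified by RT-PCR, 6-FAM labelling, HpaI digestion and capillary electrophoresis; bidirectional fits used DMSO as baseline.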

[15] = molecular target: Signal transducer and activator of transcription 3 (Homo sapiens) (UniProt P40763); assay: ATG_STAT3_CIS: Attagene CIS-FACTORIAL HepG2 Assay for human Signal Transducer and Activator of Transcription 3 (STAT3) (AID 2282963); conditions: HepG2, Attagene cis-factorial STAT3 reporter transcription; actives raise or lower the signal
Signal transducer and activator of transcription 3 (Homo sapiens), sequence (P40763 whole entry, looked up): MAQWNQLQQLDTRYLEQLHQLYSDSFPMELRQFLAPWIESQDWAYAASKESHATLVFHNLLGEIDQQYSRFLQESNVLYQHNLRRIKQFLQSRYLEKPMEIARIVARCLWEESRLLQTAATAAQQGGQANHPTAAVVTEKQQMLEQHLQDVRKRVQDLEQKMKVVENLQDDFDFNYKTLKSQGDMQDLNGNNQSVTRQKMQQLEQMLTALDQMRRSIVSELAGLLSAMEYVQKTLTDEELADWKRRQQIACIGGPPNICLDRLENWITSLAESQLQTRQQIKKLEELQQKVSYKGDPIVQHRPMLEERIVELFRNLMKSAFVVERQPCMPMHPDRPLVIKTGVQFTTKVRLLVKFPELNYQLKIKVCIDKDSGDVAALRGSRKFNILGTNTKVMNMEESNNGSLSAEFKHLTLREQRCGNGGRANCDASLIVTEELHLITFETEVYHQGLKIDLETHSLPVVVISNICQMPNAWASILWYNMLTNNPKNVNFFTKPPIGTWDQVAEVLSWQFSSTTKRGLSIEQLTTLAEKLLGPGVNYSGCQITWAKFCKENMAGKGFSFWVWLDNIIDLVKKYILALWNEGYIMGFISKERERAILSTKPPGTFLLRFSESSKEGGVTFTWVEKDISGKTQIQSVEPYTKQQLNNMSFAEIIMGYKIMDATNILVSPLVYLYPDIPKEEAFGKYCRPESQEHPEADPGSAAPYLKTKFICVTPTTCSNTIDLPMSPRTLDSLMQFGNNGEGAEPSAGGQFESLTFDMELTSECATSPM
How it was run: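 Endogenous STAT3-responsive cis-element activity was read in transiently transfected HepG2 cells after 24 h treatment. Reporter transcripts were quantified via RT-PCR and capillary electrophoresis, with DMSO as negative control and bidirectional curve fitting.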

[16] = ATG_TA_CIS: Attagene CIS-FACTORIAL HepG2 Assay for human TA Basal Promoter (AID 2282964); conditions: HepG2 Attagene CIS-factorial TA basal promoter reporter; actives raise or lower the signal
How it was run: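 Transient MRTU transfection of HepG2 preceded 24 h compound exposure. Reporter mRNA levels were then read by RT-PCR with capillary electrophoresis, and this background-control endpoint was fitted bidirectionally to DMSO.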

[17] = molecular target: Hypoxia-inducible factor 1-alpha (Homo sapiens) (UniProt Q16665); assay: ATG_HIF1a_CIS: Attagene CIS-FACTORIAL HepG2 Assay for human Hypoxia Inducible Factor 1 (HIF1A) (AID 2282951); conditions: HepG2 Attagene cis-factorial HIF1a reporter transcription; actives raise or lower the signal
Hypoxia-inducible factor 1-alpha (Homo sapiens), sequence (Q16665 whole entry, looked up): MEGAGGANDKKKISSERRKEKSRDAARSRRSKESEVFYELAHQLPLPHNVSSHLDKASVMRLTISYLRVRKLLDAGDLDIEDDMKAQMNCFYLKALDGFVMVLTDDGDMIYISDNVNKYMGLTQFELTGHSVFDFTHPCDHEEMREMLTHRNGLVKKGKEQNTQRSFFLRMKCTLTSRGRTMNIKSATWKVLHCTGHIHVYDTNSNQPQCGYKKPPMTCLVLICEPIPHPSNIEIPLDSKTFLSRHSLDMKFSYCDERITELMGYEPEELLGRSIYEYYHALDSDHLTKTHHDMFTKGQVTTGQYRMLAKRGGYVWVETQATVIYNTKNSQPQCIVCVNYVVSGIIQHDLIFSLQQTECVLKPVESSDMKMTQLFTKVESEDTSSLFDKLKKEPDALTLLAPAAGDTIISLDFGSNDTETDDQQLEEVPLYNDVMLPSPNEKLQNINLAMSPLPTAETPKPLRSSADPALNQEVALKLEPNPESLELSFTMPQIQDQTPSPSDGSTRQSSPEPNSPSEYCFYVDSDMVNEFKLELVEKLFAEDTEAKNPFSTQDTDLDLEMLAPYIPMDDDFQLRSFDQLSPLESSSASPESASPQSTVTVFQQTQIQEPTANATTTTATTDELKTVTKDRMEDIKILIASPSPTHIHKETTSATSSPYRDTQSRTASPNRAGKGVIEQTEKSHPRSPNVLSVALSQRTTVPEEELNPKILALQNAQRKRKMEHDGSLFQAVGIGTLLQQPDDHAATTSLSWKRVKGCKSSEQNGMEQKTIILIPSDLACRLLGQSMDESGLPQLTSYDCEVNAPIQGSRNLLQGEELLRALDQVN
How it was run: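 HepG2, transient cis-reporter library, 24 h dosing. RNA → RT (oligo dT) → PCR → 6-FAM primer extension → HpaI → CE. Bidirectional curve fit vs DMSO.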

[18] = molecular target: Hepatocyte nuclear factor 6 (Homo sapiens) (UniProt Q9UBC0); assay: ATG_HNF6_CIS: Attagene CIS-FACTORIAL HepG2 Assay for human Hepatocyte Nuclear Factor 6 (HNF6) (AID 2282952); conditions: HepG2 Attagene cis-factorial HNF6 reporter transcription; actives raise or lower the signal
Hepatocyte nuclear factor 6 (Homo sapiens), sequence (Q9UBC0 whole entry, looked up, the tested form may be a part): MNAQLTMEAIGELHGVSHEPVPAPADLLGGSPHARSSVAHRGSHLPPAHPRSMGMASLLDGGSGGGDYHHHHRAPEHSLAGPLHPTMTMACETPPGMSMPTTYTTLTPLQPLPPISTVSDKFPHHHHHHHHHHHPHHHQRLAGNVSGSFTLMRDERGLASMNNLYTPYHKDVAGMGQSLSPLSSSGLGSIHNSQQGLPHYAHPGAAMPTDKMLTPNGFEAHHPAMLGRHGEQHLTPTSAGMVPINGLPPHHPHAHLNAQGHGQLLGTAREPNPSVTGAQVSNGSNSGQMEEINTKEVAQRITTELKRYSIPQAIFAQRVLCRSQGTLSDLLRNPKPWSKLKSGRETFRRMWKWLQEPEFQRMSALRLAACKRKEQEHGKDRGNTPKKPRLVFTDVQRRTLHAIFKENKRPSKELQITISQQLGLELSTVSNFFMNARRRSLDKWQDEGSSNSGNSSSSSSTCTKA
How it was run: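 HepG2 cells transiently transfected with cis-element-driven multiplexed reporter units measuring endogenous transcription factor activity. After 24 h exposure, reporter mRNA quantified by RT-PCR, FAM-labelled fragments and capillary electrophoresis; bidirectional fitting versus DMSO.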

[19] = ATG_RORE_CIS: Attagene CIS-FACTORIAL HepG2 Assay for human RAR-related Orphan Receptor Element (RORE) (AID 2282959); conditions: HepG2 Attagene cis-factorial RORE reporter, mRNA; actives raise or lower the signal
How it was run: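 Multiplexed reporter assay measuring mRNA induction from a cis promoter element in transiently transfected HepG2 cells after 24 h treatment. Detection via RT-PCR and capillary electrophoresis fluorescence; DMSO serves as baseline.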

[20] = molecular target: Transcription factor Sp1 (Homo sapiens) (UniProt P08047); assay: ATG_Sp1_CIS: Attagene CIS-FACTORIAL HepG2 Assay for human Specificity Protein 1 (Sp1) (AID 2282961); conditions: HepG2 Sp1 cis-reporter transcription, actives raise or lower the signal
Transcription factor Sp1 (Homo sapiens), sequence (P08047 whole entry, looked up): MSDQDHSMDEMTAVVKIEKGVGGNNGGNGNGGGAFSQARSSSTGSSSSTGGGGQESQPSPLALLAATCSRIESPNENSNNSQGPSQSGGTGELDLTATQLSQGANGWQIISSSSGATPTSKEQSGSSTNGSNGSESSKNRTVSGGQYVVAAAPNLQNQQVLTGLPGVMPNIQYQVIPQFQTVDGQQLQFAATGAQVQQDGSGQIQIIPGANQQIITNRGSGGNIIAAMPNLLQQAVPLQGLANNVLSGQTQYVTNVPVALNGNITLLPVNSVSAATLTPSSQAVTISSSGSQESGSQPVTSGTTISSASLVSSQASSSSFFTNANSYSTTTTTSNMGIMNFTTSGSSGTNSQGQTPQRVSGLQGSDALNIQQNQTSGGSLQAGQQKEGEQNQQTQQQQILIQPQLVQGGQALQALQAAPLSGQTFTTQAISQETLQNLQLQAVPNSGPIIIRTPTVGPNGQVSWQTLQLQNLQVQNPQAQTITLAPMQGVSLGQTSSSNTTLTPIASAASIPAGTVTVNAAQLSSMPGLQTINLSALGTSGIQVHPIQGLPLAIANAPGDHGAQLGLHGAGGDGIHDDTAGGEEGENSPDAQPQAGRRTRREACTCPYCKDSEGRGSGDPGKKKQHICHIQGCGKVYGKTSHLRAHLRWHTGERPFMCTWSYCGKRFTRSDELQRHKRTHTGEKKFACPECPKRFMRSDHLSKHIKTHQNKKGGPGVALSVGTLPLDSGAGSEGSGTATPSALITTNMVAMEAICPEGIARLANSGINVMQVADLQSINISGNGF
How it was run: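 Measures mRNA induction of an Sp1-linked reporter in HepG2 cells 24 h post-dosing. Multiplexed reporters read by RT-PCR and capillary electrophoresis; DMSO serves as negative control and baseline.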

Measured: AC50

Cn1ccnc1
not listed: [17] | [18] | [19] | [20]
inactive: all other assays above

CCCCC(CC)COS(=O)(=O)O (stereo not drawn)
active: [11] 62.9 µM
not listed: [3] | [9] | [12]
inactive: all other assays above

C=C(C)C(=O)OCC(O)COc1ccc(C(C)(C)c2ccc(OCC(O)COC(=O)C(=C)C)cc2)cc1 (stereo not drawn)
inactive: [1] | [2] | [5] | [6] | [18] | [9] | [19] | [20] | [15]
active: [4] 27 µM | [17] 31.1 µM | [7] 46.9 µM | [8] 52.7 µM | [10] 42.2 µM | [11] 2.17 µM | [12] 14.7 µM | [13] 65 µM | [14] 51 µM | [16] 28.3 µM

CCCCCCOC(=O)CCCCC(=O)OCCCCCC
active: [11] 19.8 µM
not listed: [3] | [7] | [14] | [15] | [18]
inactive: all other assays above

CC(C)[N+](C)(CCOC(=O)C1c2ccccc2Oc2ccccc21)C(C)C
active: [12] 42.7 µM
not listed: [7] | [9] | [14] | [17]
inactive: all other assays above

Cc1ccccc1CCO
active: [11] 26.6 µM
not listed: [3] | [9]
inactive: all other assays above

Cc1noc(NS(=O)(=O)c2ccc(N)cc2)c1C
not listed: [3] | [19] | [20]
inactive: all other assays above
